# According to PubChem BioAssay (NCATS):
# Where “and” joins values, the source holds several entries; their conditions need not be identical. Equal entries are not always repeated. A number with no mark means an inactive call. Records with an inconclusive call do not appear. A call without a number means that no potency is given here. Calls of active or inactive are those of the source. Unless noted, the call rests on the fitted dose curve; in most records, active means well fitted curve in the direction sought with a large enough effect; inconclusive means small, poorly fitted or top-dose-only effect, or another doubt; inactive means no such curve, though single readings can be large; an effect the other way counts as inactive or inconclusive.
# Tests used:
# [1] = molecular target: Cytochrome P450 3A4 (Homo sapiens) (UniProt P08684); assay: qHTS Assay for Activators of Cytochrome P450 3A4 (AID 885); further: nearly all actives have a fitted effect of over 65% in size; further: potency means the concentration at half of the fitted maximal effect
# Sequence of Cytochrome P450 3A4 (Homo sapiens) (P08684 whole entry, looked up): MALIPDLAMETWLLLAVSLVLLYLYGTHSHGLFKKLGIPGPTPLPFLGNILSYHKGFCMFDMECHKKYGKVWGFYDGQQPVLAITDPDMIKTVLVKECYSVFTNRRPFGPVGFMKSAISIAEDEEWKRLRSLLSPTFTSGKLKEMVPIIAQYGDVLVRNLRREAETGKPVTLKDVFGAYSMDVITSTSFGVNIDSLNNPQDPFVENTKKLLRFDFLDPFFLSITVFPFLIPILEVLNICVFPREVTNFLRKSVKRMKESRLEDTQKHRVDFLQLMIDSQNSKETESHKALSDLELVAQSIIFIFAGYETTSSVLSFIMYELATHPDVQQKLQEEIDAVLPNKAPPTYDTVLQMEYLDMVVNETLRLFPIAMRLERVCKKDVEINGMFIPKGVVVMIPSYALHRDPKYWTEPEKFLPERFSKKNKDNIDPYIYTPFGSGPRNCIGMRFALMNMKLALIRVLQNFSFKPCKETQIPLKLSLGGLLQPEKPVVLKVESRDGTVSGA
# Method in brief: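 Luminescent readout of luciferin formed from 25 uM Luciferin-PPXE (KM level) by 20 nM CYP3A4 in 200 mM KPO4, with 60 min NADPH-driven reaction at room temperature after 10 min compound exposure. Ketoconazole (57 uM) defined 100% inhibition.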
# [2] = Cell Viability - LYMP2-005 (AID 967); further: series mostly up to about 92 µM
# Method in brief: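 Human lymphoblastoid LYMP2-005 cells, 2,500 per well in complete medium, rested 5 h at 37C then compound-treated 24 h at 37C. Intracellular ATP read by CellTiter-Glo luminescence after 30 min at room temperature; AC50 from Hill-equation fits of concentration-response data.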
# [3] = molecular target: Androgen receptor (Homo sapiens) (UniProt P10275); assay: qHTS assay for small molecule agonists of androgen receptor signaling (AID 588515; active means well fitted curve in the direction sought with a large enough effect in the signal ratio, with a control signal flat; the % refers to the signal ratio); details: AR-UAS-bla HEK293, beta-lactamase ratio, agonist 16 h; active compounds read high
# Sequence of Androgen receptor (Homo sapiens) (P10275 whole entry, looked up): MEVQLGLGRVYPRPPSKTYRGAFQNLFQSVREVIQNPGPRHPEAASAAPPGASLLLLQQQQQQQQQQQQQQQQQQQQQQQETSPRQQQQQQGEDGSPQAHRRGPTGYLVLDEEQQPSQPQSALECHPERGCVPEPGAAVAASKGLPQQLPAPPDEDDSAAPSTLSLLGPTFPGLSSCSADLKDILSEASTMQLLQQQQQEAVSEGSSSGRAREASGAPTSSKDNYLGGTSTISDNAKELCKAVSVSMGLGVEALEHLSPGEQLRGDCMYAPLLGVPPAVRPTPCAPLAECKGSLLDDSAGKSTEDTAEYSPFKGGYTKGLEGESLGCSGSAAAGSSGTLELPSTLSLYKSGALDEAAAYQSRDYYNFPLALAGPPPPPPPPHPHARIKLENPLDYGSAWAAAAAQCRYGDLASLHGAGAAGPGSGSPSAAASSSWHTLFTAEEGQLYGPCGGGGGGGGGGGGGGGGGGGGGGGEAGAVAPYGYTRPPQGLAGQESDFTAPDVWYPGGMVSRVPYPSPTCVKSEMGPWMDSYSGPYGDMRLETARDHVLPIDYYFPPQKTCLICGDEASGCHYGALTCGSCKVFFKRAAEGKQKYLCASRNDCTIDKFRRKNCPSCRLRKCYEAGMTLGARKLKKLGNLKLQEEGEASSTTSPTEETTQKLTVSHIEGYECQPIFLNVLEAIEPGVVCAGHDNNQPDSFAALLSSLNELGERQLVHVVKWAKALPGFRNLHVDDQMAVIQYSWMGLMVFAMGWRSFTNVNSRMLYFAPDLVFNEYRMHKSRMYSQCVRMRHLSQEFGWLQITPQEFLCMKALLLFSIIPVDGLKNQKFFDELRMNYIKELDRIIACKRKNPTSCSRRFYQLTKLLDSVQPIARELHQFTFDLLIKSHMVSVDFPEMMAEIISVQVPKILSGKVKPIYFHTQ
# Method in brief: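 Stimulation of an AR-responsive β-lactamase reporter in GripTite HEK293 cells was measured after 16 h compound exposure at 37 °C, via CCF4 fluorescence after 2 h RT. EC50 from Hill fits, normalized to R1881 at 30 nM.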
# [4] = molecular target: Androgen receptor (Homo sapiens) (UniProt P10275); assay: qHTS assay for small molecule antagonists of androgen receptor signaling (AID 588516; active means well fitted curve in the direction sought with a large enough effect in the signal ratio, with a control signal flat, not every such curve was filed as active; the % refers to the signal ratio)
# Method in brief: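 AR-UAS-bla GripTite HEK 293 cells (2000/well) treated with compound titrations plus 10 nM R1881 for 16 h at 37C. Beta-lactamase read by CCF4 FRET (460/530 nm); IC50 from Hill fits, normalized to R1881 and DMSO control wells.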
# [5] = molecular target: Glucocorticoid receptor (Homo sapiens) (UniProt P04150); assay: qHTS assay for small molecule antagonists of glucocorticoid receptor signaling (AID 588533; active means well fitted inhibition curve with a large enough effect in the signal ratio, with a control signal flat, not every such curve was filed as active; the % refers to the signal ratio;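 further: cells stimulated with 2 nM dexamethasone as agonist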)
# Sequence of Glucocorticoid receptor (Homo sapiens) (P04150 whole entry, looked up, the tested form may be a part): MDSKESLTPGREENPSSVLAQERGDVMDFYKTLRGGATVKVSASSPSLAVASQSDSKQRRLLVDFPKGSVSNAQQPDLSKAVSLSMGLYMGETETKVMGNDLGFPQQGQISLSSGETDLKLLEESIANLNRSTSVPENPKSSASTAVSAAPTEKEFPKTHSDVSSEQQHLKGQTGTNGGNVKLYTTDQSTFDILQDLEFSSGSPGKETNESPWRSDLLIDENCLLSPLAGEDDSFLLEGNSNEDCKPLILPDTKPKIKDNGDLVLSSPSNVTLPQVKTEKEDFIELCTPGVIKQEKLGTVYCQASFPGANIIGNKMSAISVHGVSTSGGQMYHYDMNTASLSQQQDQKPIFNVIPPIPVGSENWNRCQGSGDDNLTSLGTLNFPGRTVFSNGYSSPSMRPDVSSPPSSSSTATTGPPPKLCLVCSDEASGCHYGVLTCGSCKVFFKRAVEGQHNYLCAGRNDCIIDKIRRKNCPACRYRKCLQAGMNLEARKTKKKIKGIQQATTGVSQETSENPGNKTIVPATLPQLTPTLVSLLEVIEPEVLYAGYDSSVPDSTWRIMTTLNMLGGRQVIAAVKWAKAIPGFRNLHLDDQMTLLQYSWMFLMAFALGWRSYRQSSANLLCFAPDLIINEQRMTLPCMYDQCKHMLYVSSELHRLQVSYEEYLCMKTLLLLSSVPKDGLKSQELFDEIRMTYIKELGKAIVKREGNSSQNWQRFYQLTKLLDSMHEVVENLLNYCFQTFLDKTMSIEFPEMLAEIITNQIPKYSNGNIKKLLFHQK
# Method in brief: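 Antagonist-mode qHTS: compound titrations added to GRE-bla HeLa cells, then dexamethasone 2 nM final; 18 h, 37 C. CCF4 FRET fluorescence normalized to dexamethasone and DMSO; IC50 from Hill fit.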
# [6] = qHTS assay to identify small molecules that stimulate interleukin-8 (IL-8) secretion (AID 651758; active means well fitted activation curve with a large enough effect in the signal ratio; the % refers to the signal ratio)
# Method in brief: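 Quantitative HTS in THP-1 monocytic cells at 2000 cells per well, with 16 hrs compound incubation at 37 C. IL-8 in the medium was then quantified by HTRF immunoassay, read after 1-3 hrs at room temperature.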
# [7] = molecular target: Bile acid receptor (Homo sapiens) (UniProt Q96RI1); assay: qHTS assay for small molecule agonists of farnesoid X receptor signaling (AID 588527; calls by dose curve; further: series mostly up to about 77 µM); details: HEK293T FXR-UAS-bla, beta-lactamase ratio, 16 h; active compounds read high
# Sequence of Bile acid receptor (Homo sapiens) (Q96RI1 whole entry, looked up): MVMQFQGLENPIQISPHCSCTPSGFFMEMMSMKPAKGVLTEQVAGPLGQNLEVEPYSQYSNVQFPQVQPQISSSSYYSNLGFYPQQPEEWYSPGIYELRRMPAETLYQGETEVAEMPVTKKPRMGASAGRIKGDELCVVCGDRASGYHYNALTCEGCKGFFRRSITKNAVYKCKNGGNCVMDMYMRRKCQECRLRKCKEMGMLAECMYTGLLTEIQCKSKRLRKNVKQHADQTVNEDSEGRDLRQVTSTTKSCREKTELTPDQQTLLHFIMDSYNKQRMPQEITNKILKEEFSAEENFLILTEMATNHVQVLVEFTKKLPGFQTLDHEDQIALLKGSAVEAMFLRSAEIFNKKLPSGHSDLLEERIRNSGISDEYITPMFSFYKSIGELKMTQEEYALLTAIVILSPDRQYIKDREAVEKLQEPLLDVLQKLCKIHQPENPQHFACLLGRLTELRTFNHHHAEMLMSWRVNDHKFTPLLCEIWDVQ
# Method in brief: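 Agonist-mode beta-lactamase reporter in GeneBLAzer FXR-UAS-bla HEK293T cells, titration up to 92 uM, 16 h exposure at 37 C, CCF4 fluorescence. Response scaled to DMSO (0%) and 100 uM chenodeoxycholic acid (100%), then Hill-fitted for EC50 and efficacy.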
# [8] = molecular target: Lysosomal acid glucosylceramidase (Homo sapiens) (UniProt P04062); assay: Glucocerebrosidase-p2 (AID 348; in the data active means potency below about 10 µM; further: potency means the concentration at half of the fitted maximal effect); details: purified GBA, blue fluorogenic substrate, 40 min
# Sequence of Lysosomal acid glucosylceramidase (Homo sapiens) (P04062 whole entry, looked up): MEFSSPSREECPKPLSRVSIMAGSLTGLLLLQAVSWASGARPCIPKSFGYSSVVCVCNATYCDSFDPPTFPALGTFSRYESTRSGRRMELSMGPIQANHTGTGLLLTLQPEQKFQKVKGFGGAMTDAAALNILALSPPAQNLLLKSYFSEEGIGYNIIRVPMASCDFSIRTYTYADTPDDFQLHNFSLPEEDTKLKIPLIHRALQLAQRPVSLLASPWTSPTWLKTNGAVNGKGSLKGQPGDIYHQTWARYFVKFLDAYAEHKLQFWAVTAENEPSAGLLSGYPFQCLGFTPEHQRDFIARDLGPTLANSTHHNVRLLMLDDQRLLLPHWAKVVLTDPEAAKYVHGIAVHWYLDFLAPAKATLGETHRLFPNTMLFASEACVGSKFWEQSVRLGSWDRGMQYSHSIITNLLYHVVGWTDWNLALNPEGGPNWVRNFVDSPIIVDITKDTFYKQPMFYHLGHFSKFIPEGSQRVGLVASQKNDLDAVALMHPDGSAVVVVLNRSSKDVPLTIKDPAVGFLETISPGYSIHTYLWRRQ
# Method in brief: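 Normal human glucocerebrosidase (0.2 nM) with blue fluorogenic substrate (80 uM final) in citrate/phosphate pH 5.9 with 10mM sodium taurocholate, 0.01% tween-20; 40 min RT, NaOH/glycine stop; fluorescence Ex 365/Em 440; AC50 from a titration from 0.6 nM upwards.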
# [9] = Stat Signaling Pathway (AID 446; active means well fitted curve in either direction with a large enough effect, not every such curve was filed as active;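 further: ME-180 cervical cancer cells given 40 pM IL-6 alongside compound; SIE-controlled beta-lactamase reporter measured as 460/530 nm FRET emission ratio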)
# Method in brief: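 FRET read-out (405 nm excitation, 460/530 nm emission) of a beta-lactamase reporter under a STAT-inducible element in ME-180 cervical carcinoma cells. Cells with compound receive 40 pM IL-6 for 5 h. Values are normalised to AC90 stimulation and AC90 JAK-inhibitor controls.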
# [10] = molecular target: Glucocorticoid receptor (Homo sapiens) (UniProt P04150); assay: GR-EFC Redistribution (AID 451; calls by dose curve; further: potency means the concentration at half of the fitted maximal effect); details: CHO-K1 GR-EFC translocation, beta-gal luminescence, 2 h
# Method in brief: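 CHO-K1 cells stably expressing nuclear-localized β-gal enzyme acceptor and GR fused C-terminally to the enzyme donor fragment; ligand-driven nuclear translocation restores β-gal by complementation. Compounds titrated up to 46 uM final, 2 h at 37 °C; luminescence read.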
# [11] = molecular target: 3',5'-cyclic-AMP phosphodiesterase 4B (Homo sapiens) (UniProt Q07343); assay: qHTS Assay for Inhibitors of PDE-IV (AID 607; active means well fitted activation curve with a large enough effect in the main read-out, with a control signal flat, not every such curve was filed as active)
# Sequence of 3',5'-cyclic-AMP phosphodiesterase 4B (Homo sapiens) (Q07343 whole entry, looked up): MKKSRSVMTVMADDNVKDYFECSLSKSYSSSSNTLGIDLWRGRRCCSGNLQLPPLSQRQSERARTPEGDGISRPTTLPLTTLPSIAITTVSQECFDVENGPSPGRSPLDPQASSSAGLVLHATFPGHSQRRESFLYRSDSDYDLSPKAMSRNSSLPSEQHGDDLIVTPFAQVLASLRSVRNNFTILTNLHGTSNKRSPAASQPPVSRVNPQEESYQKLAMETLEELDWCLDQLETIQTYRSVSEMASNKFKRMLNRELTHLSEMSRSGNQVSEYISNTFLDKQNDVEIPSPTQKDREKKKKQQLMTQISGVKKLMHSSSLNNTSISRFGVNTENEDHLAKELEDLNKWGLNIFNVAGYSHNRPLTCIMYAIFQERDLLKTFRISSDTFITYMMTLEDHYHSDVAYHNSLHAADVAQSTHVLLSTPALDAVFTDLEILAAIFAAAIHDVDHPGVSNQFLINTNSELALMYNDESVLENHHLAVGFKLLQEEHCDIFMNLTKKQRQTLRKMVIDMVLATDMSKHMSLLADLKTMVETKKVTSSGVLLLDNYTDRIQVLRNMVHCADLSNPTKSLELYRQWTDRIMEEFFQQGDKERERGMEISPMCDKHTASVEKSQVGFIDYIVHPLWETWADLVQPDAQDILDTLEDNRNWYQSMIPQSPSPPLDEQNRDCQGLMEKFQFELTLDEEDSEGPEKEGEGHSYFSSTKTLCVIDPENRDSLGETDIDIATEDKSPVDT
# Method in brief: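 Cell-based read-out of cAMP via a modified cyclic nucleotide-gated channel and membrane potential dye (535/590 nm) in HEK293 cells expressing PDE4 endogenously. Compounds tested up to 22.9 uM final; 100 uM RO 20-1724 reference.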
# [12] = tested on: HIV-1 nucleocapsid protein NCp7 (binding to TG oligonucleotide); assay: HIV Nucleocapsid (AID 346; call rule not given here;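 further: potency means the concentration at half of the fitted maximal effect; potency is for inhibitors that block NC binding and lower polarization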); details: HIV-1 NC / fluorescein-TGTGTGTG probe, fluorescence polarization
# Method in brief: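 Fluorescence polarization binding of 100 nM HIV-1 NC to 10 nM fluorescein-labelled TG4xF oligonucleotide. Buffer was Hepes pH 7.5 with 250mM NaCl, 1uM ZnCl2, TCEP and 2-mercaptoethanol. Compounds were incubated 1 hr at room temperature before the read.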
# [13] = AP1 Signaling Pathway (AID 357; active means well fitted curve in either direction with a large enough effect, not every such curve was filed as active;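 further: ME-180 reporter cells stimulated with EGF at its EC50 level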)
# Method in brief: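 Titration-series screen for positive or negative modulators of EC50 EGF-induced signaling in ME-180 cells carrying an AP-1-driven beta-lactamase reporter. After 5 hours at 37 degrees Celsius, CCF4 460nm/530nm emission ratio gave %Activity; AC50 values derived.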
smiles,measurement,setting,value
S=C=Nc1cccc2ccccc12,Potency,[1],inactive
same,Potency,[2],inactive
same,activation,[3],-5.44%
same,Potency,[4],inactive
same,Potency,[5],inactive
same,Potency,[6],inactive
O=C(Cl)C(Cl)(Cl)Cl,Potency,[2],inactive
same,Potency,[5],inactive
C=C(Cl)Cl,activation,[3],2.29%
same,Potency,[4],inactive
same,Potency,[6],inactive
Clc1ccc2ccccc2c1,activation,[3],11.2%
same,Potency,[4],inactive
CC(O)CCl (stereo unspecified),Potency,[2],inactive
CCOc1ccc(N)cc1,Potency,[5],inactive
same,Potency,[6],inactive
CCCCCCCC(=O)Cl,activation,[7],0.289%
same,Potency,[5],inactive
same,Potency,[6],inactive
O=C=NC1CCCCC1,Potency,[5],inactive
same,Potency,[6],inactive
CC(C)(c1ccccc1)c1ccc(O)cc1,Potency,[1],inactive
same,Potency,[2],inactive
same,activation,[7],1.02% and 4.37%
same,Potency,[5],inactive
same,Potency,[6],inactive
OCC1CO1 (stereo unspecified),Potency,[2],inactive
same,activation,[7],-2.37% and -0.462%
same,Potency,[5],inactive
c1nc[nH]n1,Potency,[1],inactive
same,Potency,[2],inactive
same,activation,[7],0.583%
C=CC1CC=CCC1 (stereo unspecified),activation,[7],1.2% and -0.94%
same,Potency,[5],inactive
O=[N+]([O-])c1ccc(Cl)c(Cl)c1,activation,[7],1.09%
same,Potency,[5],inactive
Nc1ccc(Br)cc1,activation,[7],0.791%
CCCC(=O)Cl,Potency,[2],inactive
same,Potency,[5],inactive
same,Potency,[6],inactive
c1ccc2c(c1)CCCC2,Potency,[2],inactive
same,activation,[3],-2.87%
same,Potency,[4],inactive
same,Potency,[5],inactive
C=CC(=O)OCC,Potency,[2],inactive
same,Potency,[5],inactive
Cc1cccc([N+](=O)[O-])c1,Potency,[2],inactive
CCSC(=O)Cl,Potency,[2],inactive
same,activation,[3],5.7%
same,Potency,[4],inactive
same,activation,[7],-1.31%
C1CCC2CCCCC2C1 (stereo unspecified),Potency,[2],inactive
same,activation,[7],-3.01%
OCC(Br)CBr (stereo unspecified),Potency,[2],inactive
C=C(C)C(=O)OCC1CO1 (stereo unspecified),Potency,[2],inactive
CCC[CH2][Sn]([Cl])([Cl])[Cl],Potency,[2],inactive
same,activation,[7],-3.23% and -2.97%
same,Potency,[5],inactive
N#CCCCl,Potency,[2],inactive
same,Potency,[5],inactive
same,Potency,[6],inactive
O=C(Oc1ccccc1)N1CCC[C@@]2(CCN(Cc3cc(C(F)(F)F)cc(C(F)(F)F)c3)C2)C1,Potency,[8],> 11.4 µM
same,outcome,[9],inactive
same,Potency,[10],> 46 µM
same,Potency,[11],inactive
COc1ccc(N)cc1,Potency,[1],inactive
same,Potency,[5],inactive
same,Potency,[6],inactive
ClC(Cl)=C(Cl)C(Cl)=C(Cl)Cl,Potency,[2],inactive
same,Potency,[5],inactive
same,Potency,[6],inactive
O=C(Oc1ccccc1)N1CCC[C@@]2(CCN(Cc3ccccc3)C2)C1,Potency,[12],> 20 µM
same,Potency,[8],> 11.4 µM
same,outcome,[13],inactive
same,outcome,[9],inactive
same,Potency,[10],> 46 µM
same,Potency,[11],inactive
same,Potency,[1],inactive
Clc1nc(Cl)nc(Nc2ccccc2Cl)n1,Potency,[2],inactive
same,Potency,[5],inactive
O=C(c1ccco1)N1CCC2(CC1)CN(Cc1ccncc1)C2,Potency,[8],> 11.4 µM
same,outcome,[13],inactive
same,outcome,[9],inactive
same,Potency,[10],> 46 µM
same,Potency,[11],inactive
CC(C)CN1CCCC2(CCN(C(=O)Oc3ccccc3)CC2)C1,Potency,[12],> 20 µM
same,Potency,[8],> 11.4 µM
same,outcome,[13],inactive
same,outcome,[9],inactive
same,Potency,[10],> 46 µM
same,Potency,[11],inactive
same,Potency,[1],inactive
CCCCOCCOP(=O)(OCCOCCCC)OCCOCCCC,Potency,[1],inactive
same,Potency,[2],inactive
ClC(Cl)=C(Cl)Cl,Potency,[6],inactive
O=C(Nc1ccccc1)N1CCC2(CC1)CCN(C(=O)Oc1ccccc1)CC2,Potency,[12],> 20 µM
same,Potency,[8],> 11.4 µM
same,outcome,[13],inactive
same,Potency,[10],> 46 µM
same,Potency,[11],inactive
same,Potency,[1],10 µM (active)
